Test results as given in PubChem BioAssay (NCATS).
Results filed as inconclusive are left out. The source made the active and inactive calls. The call rests on the fitted dose curve; in most records, active means well fitted curve in the direction sought with a large enough effect; inconclusive means small, poorly fitted or top-dose-only effect, or another doubt; inactive means no such curve, though single readings can be large; an effect the other way counts as inactive or inconclusive.

Tests used:
[1] = tested on: HEK293; test: Cytotoxic Profiling of Annotated Libraries Using Quantitative High-Throughput Screening (AID 1296008); settings: Five cell lines viability, CellTiter-Glo ATP luminescence, 48-72 h; max response: active compounds read low; further: nearly all actives have a fitted effect of over 60% in size; on max response: on the % scale 0 is the no-effect control and ±100 the full control effect
Procedure, shortened: (§1)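 Cells exposed to compounds for 48 or 72 hr at 37 degrees Celsius. Viability read as ATP-coupled luminescence with CellTiter-Glo after 10 min at room temperature.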

[2] = tested on: KB-3-1; test: as above; settings: Five cell lines viability, CellTiter-Glo ATP luminescence, 48-72 h; max response: active compounds read low
Procedure, shortened: as §1

[3] = tested on: NIH3T3; test: as above; settings: Five cell lines viability, CellTiter-Glo ATP luminescence, 48-72 h; max response: active compounds read low
Procedure, shortened: as §1

[4] = tested on: C33A; test: Primary qHTS to identify gynecologic anti-cancer compounds using libraries of approved drugs and bioactive compounds (AID 1345084); settings: Gynecologic cancer cell panel viability, ATPlite luminescence, 48 h; series mostly up to 57.5 µM; further: on the % scale 0 is the no-effect control and ±100 the full control effect; nearly all actives have a fitted effect of over 55% in size
Procedure, shortened: (§2)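 Cells, 1,000 per well, plated 16 h, then exposed 48 h at 37 C to compounds. Viability by ATPlite luminescence after 15 min at room temperature.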

[5] = tested on: CAOV3; test: as above; settings: Gynecologic cancer cell panel viability, ATPlite luminescence, 48 h; series mostly up to 57.5 µM
Procedure, shortened: as §2

[6] = tested on: CASKI; test: as above; settings: Gynecologic cancer cell panel viability, ATPlite luminescence, 48 h; series mostly up to 57.5 µM
Procedure, shortened: as §2

[7] = tested on: Es-2; test: as above; settings: Gynecologic cancer cell panel viability, ATPlite luminescence, 48 h; series mostly up to 57.5 µM
Procedure, shortened: as §2

[8] = tested on: HeLa; test: as above; settings: Gynecologic cancer cell panel viability, ATPlite luminescence, 48 h; series mostly up to 57.5 µM
Procedure, shortened: as §2

[9] = tested on: Hek293T; test: as above; settings: Gynecologic cancer cell panel viability, ATPlite luminescence, 48 h, control line for the selectivity index; series mostly up to 57.5 µM
Procedure, shortened: as §2

[10] = tested on: JEG-3; test: as above; settings: Gynecologic cancer cell panel viability, ATPlite luminescence, 48 h; series mostly up to 57.5 µM
Procedure, shortened: as §2

[11] = tested on: NIH3T3; test: qHTS assay to identify novel small-molecules to repurpose for Merkel cell carcinoma treatment (AID 1296009); settings: MCC and control cell lines, CellTiter-Glo viability, 72 h; at 44.8 µM (top of the series) unless noted; further: nearly all actives have a fitted effect of over 60% in size
Procedure, shortened: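 Dose-response viability screen; 72 hr exposure at 37 degree celsius; CellTiter-Glo added, 10 min room temperature, luminescence read; RLUs scaled between no-cell and DMSO wells.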

COc1ccc(Cl)c(Nc2nc3ccccc3nc2NS(=O)(=O)c2cccc(NC(=O)C(C)(C)N)c2)c1
inactive: max response [1] -13.5% | max response [2] -5.68% | max response [3] -15.2% | Potency [4] | Potency [5] | Potency [6] | Potency [7] | Potency [8] | Potency [9] | Potency [10]

NC(=O)[C@H](O[C@@H]1O[C@H](CO)[C@@H](O)[C@H](O)[C@H]1O)c1ccccc1
inactive: max response [1] -3.01% | outcome [2] | max response [3] 4.94% | Potency [4] | Potency [5] | Potency [6] | Potency [7] | Potency [8] | Potency [9] | Potency [10]

O=C(O)c1ccc(OC2OC(CO)C(O)C(O)C2O)cc1 (stereo not drawn)
inactive: max response [1] -2.82% | max response [2] 6.64% | max response [3] 1.85% | Potency [4] | Potency [5] | Potency [6] | Potency [7] | Potency [8] | Potency [9] | Potency [10]

COC(=O)C12CCC(C)C(C)C1C1=CCC3C4(C)CCC(OC(C)=O)C(C)(C)C4CCC3(C)C1(C)CC2 (stereo not drawn)
inactive: max response [1] 0.571% | max response [2] 5.8% | outcome [3] | outcome [11] inactive [at 17.4 µM] | Potency [4] | Potency [5] | Potency [6] | Potency [7] | Potency [8] | Potency [9] | Potency [10]

OC[C@H]1O[C@@H](Oc2cc(O)c3c(c2)O[C@@H](c2ccc(O)cc2)[C@H](O)C3)[C@H](O)[C@@H](O)[C@@H]1O
inactive: max response [1] -5.13% | outcome [2] | outcome [3] | outcome [11] inactive [at 17.4 µM] | Potency [4] | Potency [5] | Potency [6] | Potency [7] | Potency [8] | Potency [9] | Potency [10]

C/C=C/C=C/C=C/C(=O)OC1C=C(C=O)C(O)(C(=O)O)C2(C)CCCC(C)(C)C12 (stereo not drawn)
inactive: max response [1] 1.26% | max response [2] 7.06% | max response [3] 3.49% | Potency [4] | Potency [5] | Potency [6] | Potency [7] | Potency [8] | Potency [9] | Potency [10]

C=C1C(=O)O[C@H](CCC)[C@H]1C(=O)O
inactive: max response [1] -3.38% | max response [2] 2.02% | outcome [3] | outcome [11] | Potency [5] | Potency [7] | Potency [8] | Potency [9] | Potency [10]

C=CC1C(OC2OC(CO)C(O)C(O)C2O)OC=C(C(=O)OC)C1CC1CC(=O)CC(CCc2ccc(O)cc2)O1 (stereo not drawn)
inactive: max response [1] -3.27% | max response [2] 0.837% | max response [3] -7.36% | Potency [4] | Potency [5] | Potency [6] | Potency [7] | Potency [8] | Potency [9] | Potency [10]

CC1(C)CC[C@]2(C(=O)O[C@@H]3O[C@H](CO)[C@@H](O)[C@H](O)[C@H]3O)CC[C@]3(C)C(=CCC4[C@@]5(C)CC[C@H](O[C@@H]6O[C@H](C(=O)O)[C@@H](O)[C@H](O[C@@H]7O[C@H](CO)[C@H](O)[C@H](O)[C@H]7O)[C@H]6O)C(C)(C)C5CC[C@]43C)C2C1 (stereo partly drawn)
inactive: max response [1] 1.5% | max response [2] 3.29% | outcome [3] | outcome [11] inactive [at 9.27 µM] | activity change, negative = cytotoxicity [4] -1.04% [at 11.6 µM] | activity change, negative = cytotoxicity [5] 0.89% [at 11.6 µM] | activity change, negative = cytotoxicity [6] -0.547% [at 11.6 µM] | activity change, negative = cytotoxicity [7] -0.756% [at 11.6 µM] | activity change, negative = cytotoxicity [8] -6.39% [at 11.6 µM] | activity change, negative = cytotoxicity [9] 7.67% [at 11.6 µM] | activity change, negative = cytotoxicity [10] 4.29% [at 11.6 µM]

O=S(=O)(Nc1ccccn1)c1ccc(N=Cc2c(O)[nH]c3ccc4ncsc4c23)cc1
inactive: max response [1] -3.48% | max response [2] -4.18% | outcome [3] | outcome [11] inactive [at 9.27 µM] | activity change, negative = cytotoxicity [6] 20.8% [at 11.6 µM] | activity change, negative = cytotoxicity [7] -0.0602% [at 11.6 µM] | activity change, negative = cytotoxicity [9] 20.8% [at 11.6 µM] | activity change, negative = cytotoxicity [10] 3.65% [at 11.6 µM]

C=CC(C)(O)C(O)CC1C(C)(O)C(O)C(O)C2C(C)(C)CCCC21C (stereo not drawn)
inactive: max response [1] -10.3% | max response [2] -10.5% | outcome [3] | outcome [11] | Potency [4] | Potency [5] | Potency [6] | Potency [7] | Potency [8] | Potency [9] | Potency [10]

CC(=O)N[C@@H](C(=O)O[C@H]1CCC(C)(C)[C@@H]2CCC3=C(COC3=O)[C@@]12C)C(C)C
inactive: max response [1] 1.75% | max response [2] -11.9% | outcome [3] | outcome [11] | Potency [4] | Potency [5] | Potency [6] | Potency [7] | Potency [8] | Potency [9] | Potency [10]

COc1cc2c3c(cc4ccccc4c3c1O)NC2=O
inactive: max response [1] -10.3% | outcome [2] | outcome [3] | outcome [11] | Potency [4] | Potency [5] | Potency [6] | Potency [7] | Potency [8] | Potency [9] | Potency [10]

CC(=O)C1=C(C)N(c2cccc(C(F)(F)F)c2)C(=O)N[C@H]1c1ccc(C#N)nc1
inactive: max response [1] -4.03% | max response [2] 1.77% | max response [3] -21.8% | activity change, negative = cytotoxicity [4] 16.9% [at 11.6 µM] | activity change, negative = cytotoxicity [5] 8.36% [at 11.6 µM] | activity change, negative = cytotoxicity [6] 11.8% [at 11.6 µM] | activity change, negative = cytotoxicity [7] 6.68% [at 11.6 µM] | activity change, negative = cytotoxicity [8] 11% [at 11.6 µM] | activity change, negative = cytotoxicity [9] -1.04% [at 11.6 µM] | activity change, negative = cytotoxicity [10] -3.38% [at 11.6 µM]

Cc1[nH]c2ccccc2c1CCNC(=O)c1ccccc1F
inactive: max response [1] 2.26% | max response [2] 3.4% | max response [3] 2.05% | Potency [4] | Potency [5] | Potency [6] | Potency [7] | Potency [8] | Potency [9] | Potency [10]
